{"source": "PubChem BioAssay AID1347426", "about": "(Functional Genomics Laboratory (NCATS/FGL), 2020)", "note": "Out of some 31,000 sequences screened, about 1,400 (4.5%) were called active. This is one part of a sample in which actives are shown more often than they occur. Values without a mark were called inactive.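 The calls were made as follows: active = median seed-adjusted z-score above 1 or below -1; inactive = the rest.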"}
{"experiment": "Novel Modifiers of Survival Motor Neuron (SMN) Protein: Gene Identification via Genome-wide siRNA Screen;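 also: luminescence tracks full-length SMN protein made from the SMN2 reporter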", "conditions": "HEK293T SMN2-luciferase reporter, siRNA knockdown, 72 h; actives lie on both sides", "procedure,_shortened": "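Steps: spot 1 pmol siRNA, add Lipofectamine RNAiMax in serum-free DMEM, seed HEK293T SMN2–luciferase reporter cells; incubate 72 h at 37 °C; add ONE-Glo; normalize luminescence to control siRNA, log10, MAD. Candidates: |MAD| > 1.0.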"}
{"sequence": "GCAGUUAUUGGUACUAAUATT against MOAP1", "median seed-adjusted z-score": 0.0405}
{"sequence": "CCAUUAAGAAUGCUAAUAUTT against ABCB10", "median seed-adjusted z-score": -0.1}
{"sequence": "GGUUUGAUGUAGGCCCAAUTT against MTFMT", "median seed-adjusted z-score": -0.0119}
{"sequence": "GCAACUACGUUGACUUCUATT against CTNND2", "median seed-adjusted z-score": -0.0491}
{"sequence": "GAUUAAUCCUUCAAUGAUUTT against TAF9B", "median seed-adjusted z-score": -0.0247}
{"sequence": "GCUUGUUCCUUCAAUUAAATT against ZNF41", "median seed-adjusted z-score": 0.342}
{"sequence": "GCUCGUAAGAGUGCAAGUATT against USPL1", "median seed-adjusted z-score": "-1.87 (active)"}
{"sequence": "CCAGAUAUGGUAUCCCAAUTT against ZNF227", "median seed-adjusted z-score": 0.0194}
{"sequence": "GCACCGAACCCGUCUAUCATT against POU3F4", "median seed-adjusted z-score": -0.314}
{"sequence": "GAGUCUGUGGUGUACCUAATT against SALL4", "median seed-adjusted z-score": -0.344}
{"sequence": "GGAUUAAGCCCUUCGAAGATT against SOCS5", "median seed-adjusted z-score": 0.312}
{"sequence": "GACUGGUUAUUACGUCUUATT against SYNJ1", "median seed-adjusted z-score": 0}
{"sequence": "CGAACCUAAUGCUCAACAATT against PREX2", "median seed-adjusted z-score": -0.0625}
{"sequence": "CAUAUAUGAUUGCAUCAAATT against ACTL6A", "median seed-adjusted z-score": "1.11 (active)"}
{"sequence": "GAAUCUGUCAGGAAUGACATT against RARB", "median seed-adjusted z-score": 0.409}
{"sequence": "CCAGGCUAUCUUUCCGAUATT against PTPN3", "median seed-adjusted z-score": -0.535}
{"sequence": "GGUGUUUGAUAUUCGAAUUTT against USP40", "median seed-adjusted z-score": 0.00437}
{"sequence": "GGUUCAAUGGAAAAGGGAATT against DLX6", "median seed-adjusted z-score": 0.0275}
{"sequence": "GAGUCGUUGUCCAUCUUAATT against SR140", "median seed-adjusted z-score": "1.16 (active)"}
{"sequence": "CAACAUAUCUGCACAGGUATT against FLVCR2", "median seed-adjusted z-score": -0.336}
{"sequence": "GGAAAGAUCUUCAAUCAUATT against ZNF597", "median seed-adjusted z-score": 0.366}
{"sequence": "GGCCUUUGGUGAAAACCGUTT against CLDN11", "median seed-adjusted z-score": 0.268}
{"sequence": "ACGAGUACAUCAACGAGUATT against ABCA2", "median seed-adjusted z-score": "-1.18 (active)"}
{"sequence": "CAUGAUACAGGGAAUAAAATT against ZNF619", "median seed-adjusted z-score": -0.536}
{"sequence": "ACACAGCUGUUGUACCUCATT against MAP4", "median seed-adjusted z-score": "1.67 (active)"}
{"sequence": "CCCAGAAGAUGACCACUCATT against PDXDC1", "median seed-adjusted z-score": 0.665}
{"sequence": "CGUCAAUUCCGGUACACUUTT against PIGM", "median seed-adjusted z-score": "1.36 (active)"}
{"sequence": "CCUAUGACAUGUUUCCAGATT against MAP4K2", "median seed-adjusted z-score": -0.439}
{"sequence": "GGGAGACGAUUGUUCAUCATT against XPA", "median seed-adjusted z-score": "2.03 (active)"}
{"sequence": "GGAUUUUGCCUUAGCGGUATT against OSBPL8", "median seed-adjusted z-score": 0.231}
{"sequence": "GCUCAUUGUACAUCUCAGATT against ZNF26", "median seed-adjusted z-score": 0}
{"sequence": "CAGCGAUGCUACGACAAUATT against PHF17", "median seed-adjusted z-score": "1.01 (active)"}
{"sequence": "CCAUCGCUUUCAGCAGACATT against DLX6", "median seed-adjusted z-score": 0.0275}
{"sequence": "ACCUAGAAGUGAACUGUGATT against GP1BA", "median seed-adjusted z-score": 0.0803}
{"sequence": "GGAGGGCAUUGUCACUAAATT against MCM3", "median seed-adjusted z-score": 0.339}
{"sequence": "GAAUCAAGAAUUAAAGACATT against PIPOX", "median seed-adjusted z-score": "1.06 (active)"}
{"sequence": "CCUUGGAGGAGAUCGCUGATT against TEKT2", "median seed-adjusted z-score": -0.349}
{"sequence": "GGAGAUCUAUUCAAUGGGATT against SRPK1", "median seed-adjusted z-score": 0.37}
{"sequence": "CUACCAGCAUGUGAUGUUUTT against CH25H", "median seed-adjusted z-score": -0.264}
{"sequence": "GGACUGUCAAUCUUAGAUATT against GRK4", "median seed-adjusted z-score": -0.267}
{"sequence": "GGAGUUACAUCAGACCUAUTT against MOGAT1", "median seed-adjusted z-score": 0.293}
{"sequence": "GGAGAACCAUAGAAAACCATT against RIPK3", "median seed-adjusted z-score": 0.123}
{"sequence": "GCACCAGGAUAUGUCUUAATT against YY1AP1", "median seed-adjusted z-score": 0.0453}
{"sequence": "GCGUAGUUAUAGAAGUAGATT against RBMX2", "median seed-adjusted z-score": -0.585}
{"sequence": "GCUGCGAAAGGAUCUCAAATT against UBE3B", "median seed-adjusted z-score": 0.0972}
{"sequence": "UAAAGUUCUUUUAUCCAUUTT against UBE2D3", "median seed-adjusted z-score": "1.62 (active)"}
{"sequence": "GAUGACUACUUAGCUCUAATT against FLJ90650", "median seed-adjusted z-score": 0.427}
{"sequence": "GGAUAUGGUUAAUAGGAGATT against SMC6", "median seed-adjusted z-score": 0.227}
{"sequence": "GAUGCGCACUCAGUCCUUATT against MLLT4", "median seed-adjusted z-score": -0.0762}
{"sequence": "AGCUUCUACCGUGUCCUUATT against UCK2", "median seed-adjusted z-score": "-1.51 (active)"}
{"sequence": "CAUAGUCACAUGAUUAAUATT against POSTN", "median seed-adjusted z-score": -0.45}
{"sequence": "GGAGGAAACUUCAACUUGUTT against PHF20L1", "median seed-adjusted z-score": 0}
{"sequence": "GGCCUAACCAUAUGCCUAUTT against SS18", "median seed-adjusted z-score": 0.34}
{"sequence": "CCCACAUUCUUGUCCGGCATT against ADAMTS4", "median seed-adjusted z-score": -0.0153}
{"sequence": "GAUGUUCCCUAUAUGCAAATT against CLDN10", "median seed-adjusted z-score": 0.0399}
{"sequence": "GCAGUAUGCAGAUUGUUCATT against FGL1", "median seed-adjusted z-score": -0.259}
{"sequence": "CGGUAUCAUUACUGGAUAATT against LNPEP", "median seed-adjusted z-score": -0.386}
{"sequence": "GGAUGCACCACAUCUAGUATT against RPS6KA3", "median seed-adjusted z-score": -0.0233}
{"sequence": "GAAACAAACUUAUAGUGAUTT against WBP5", "median seed-adjusted z-score": 0.452}
{"sequence": "CGAUCAAUGUUAGAAGUUATT against ACTR2", "median seed-adjusted z-score": 0.548}
{"sequence": "CCCUCAAUUUGGUCUGUUUTT against SPINK2", "median seed-adjusted z-score": -0.431}
{"sequence": "CAACCAUAGUUAAAGUUAATT against TCP1", "median seed-adjusted z-score": "-1.02 (active)"}
{"sequence": "GCAUCUUUUGGAGAUCGAATT against TC2N", "median seed-adjusted z-score": 0.461}
{"sequence": "GAUGGGACAUCGUUGCUCATT against OASL", "median seed-adjusted z-score": "1.02 (active)"}
{"sequence": "GGAUCACGCAGCUCAAGAUTT against TBX1", "median seed-adjusted z-score": -0.744}
{"sequence": "CCACCCUUCCGAGACAUGATT against TOP3B", "median seed-adjusted z-score": "-1.11 (active)"}
{"sequence": "GGUCCAAAGGGAUCAGGAATT against EMR2", "median seed-adjusted z-score": 0.0569}
{"sequence": "CCAACCACCAGAUCUAUGATT against LBX1", "median seed-adjusted z-score": -0.36}
{"sequence": "CCCAAUCAAGUGUUACAAATT against JMJD1C", "median seed-adjusted z-score": 0.0338}
